Assay outcomes: PubChem BioAssay, National Center for Advancing Translational Sciences (NCATS)
ATXN2 expr inh – Primary qHTS for Inhibitors of ATXN expression; HEK-293 ATXN2-luciferase reporter, luminescence, 24 h; Potency, µM (doses to about 57 µM), actives largely listed as inhibitors; hit rate 0.72% among 360,000; note: nearly all actives have a fitted effect of over 55% in size
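qHTS (up to 57 uM final) was run with 24 h compound exposure of reporter cells at 37 °C. Each well was multiplexed: SteadyGlo luminescence measured ATXN2-luciferase expression after a fluorogenic Gly-Phe-AFC viability readout (25 uM final).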
HT1080 IDH1KD tx – qHTS for induction of synthetic lethality in tumor cells producing 2HG: qHTS for the HT-1080-IDH1KD cell line. hit rate 2% among 360,000. Potency, µM (titrated, usually from 46.1 µM), usual class: cytotoxic. HT-1080 IDH1 knockdown viability, ATP luminescence, 48 h. AID 686971, 2013
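In this qHTS, HT-1080 cells depleted of IDH1 are exposed for 48 h at 37 °C to compound titrations. Toxicity is scored from CellTiter-Glo luminescence, with DMSO as full viability and medium alone as none.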
S2 tox – Viability Counterscreen for Primary qHTS for Inhibitors of ATXN expression; S2 cells (HEK-293 line with an ATXN2-luciferase reporter) viability, CellTiter-Fluor protease fluorescence, 24 h; Potency, µM (top dose mostly 56.7 µM), hits mostly cytotoxic; hit rate 0.49% among 400,000; AID 651635, 2014; note: nearly all actives have a fitted effect of over 40% in size
TGFb inhibitor – qHTS for Inhibitors of TGF-b; HepG2 CAGA-GFP TGF-b/SMAD3 reporter, GFP fluorescence, 18 h; TGF-beta stimulated, 500 pg/mL final; Potency, µM (highest dose often 46.1 µM), usual class: inhibitors; hit rate 1.2% among 410,000; note: nearly all actives have a fitted effect of over 65% in size
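Inhibition of TGF-beta-driven CAGA-GFP reporter expression in HEPG2 cells is measured by cellular GFP fluorescence after 18 h stimulation with 500 pg/mL recombinant TGF-beta in 1% FBS medium at 37 degrees C.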
HepG2 tox-1 – qHTS for Inhibitors of TGF-b: Cytotox Counterscreen. hit rate 0.76% among 410,000. HepG2 CAGA-GFP viability, ATP luminescence, 18 h. Potency, µM (series often up to 46.1 µM), actives largely listed as cytotoxic
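HepG2 CAGA-GFP cells (1000/well, DMEM with 1% FBS) received compound, then TGF-beta at 500 pg/mL final, and were incubated 18 hours at 37 degrees C. Viability was read by CellTiter-Glo luminescence. Media-only wells were set as complete cell-killing and DMSO as no toxicity.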
HT1080-NT tox – qHTS for induction of synthetic lethality in tumor cells producing 2HG: qHTS for the HT-1080-NT fibrosarcoma cell line | HT-1080-NT fibrosarcoma viability, CellTiter-Glo ATP luminescence, 48 h | Potency, µM (doses to about 46.1 µM), hits mostly cytotoxic | hit rate 1.6% among 360,000;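 note: NT is the 2HG producing partner of a matched IDH1 knockdown line; nearly all actives have a fitted effect of over 55% in size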
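Read-out is CellTiter-Glo luminescence after 10 minutes at room temperature, following 48 hours' compound treatment of HT-1080-NT cells (750 cells/well, RPMI, 5% FBS, 37 degrees C).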
TGFb CAGA inh – qHTS for Inhibitors of TGF-b: Confirmation of Cherry Picks | shares compounds with TGFb inhibitor | HepG2 CAGA-GFP TGF-b reporter, GFP fluorescence, 18 h; cells stimulated with TGF-beta, 500 pg/mL | Potency, µM (doses to about 46.1 µM), most hits filed as inhibitors | hit rate 63% among 1,600; note: nearly all actives have a fitted effect of over 65% in size
HepG2 tox-2 – qHTS for Inhibitors of TGF-b: Cytotox Counterscreen for Cherry Picks; shares compounds with TGFb inhibitor; HepG2 CAGA-GFP viability, ATP luminescence, 18 h; cells stimulated with TGF-beta, 500 pg/mL; Potency, µM (doses to about 46.1 µM), most hits filed as inhibitors; hit rate 27% among 1,600; AID 720535, 2013; note: nearly all actives have a fitted effect of over 70% in size
CCL64 TGFb inh – qHTS for Inhibitors of TGF-b: CCL64 Cells Orthogonal Assay for Cherry Picks; AID 720536, 2013; shares compounds with TGFb inhibitor; Potency, µM (doses to about 46.1 µM), most hits filed as inhibitors; hit rate 41% among 1,600; CCL64 CAGA-GFP reporter, TGF-b stimulated, GFP fluorescence, 18 h; note: nearly all actives have a fitted effect of over 65% in size
COP TGFb inh – qHTS for Inhibitors of TGF-b: Hit Validation in HepG2 Cells using COP promoter. shares compounds with TGFb inhibitor. AID 720537, 2013. HepG2 COP-GFP TGF-b reporter, GFP fluorescence, 18 h; cells stimulated by added recombinant TGF-beta. hit rate 3% among 1,600. Potency, µM (titrated, usually from 46.1 µM), usual class: inhibitors; note: nearly all actives have a fitted effect of over 70% in size
Hits are given with their value; i = inactive; ? = inconclusive; nt = no result given. The list is not random: actives were taken first. Their share in the collection is about 3.8%. Calls come from the whole dose curve; as a rule, active = well fitted curve in the direction sought with a large enough effect; inconclusive = small, poorly fitted or top-dose-only effect, or another doubt; inactive = no such curve, though single readings can be large; an effect the other way counts as inactive or inconclusive.

SMILES	ATXN2 expr inh	HT1080 IDH1KD tx	S2 tox	TGFb inhibitor	HepG2 tox-1	HT1080-NT tox	TGFb CAGA inh	HepG2 tox-2	CCL64 TGFb inh	COP TGFb inh
COc1ccc(-c2csc(NC(C)c3nc4cc(C(F)(F)F)ccc4n3CCOCCO)n2)cc1 (configuration not stated)	?	?	?	12.6µM	i	i	23.1µM	?	?	i
Cc1ccc(/C=N/Nc2cccc(C(=O)O)c2)s1	?	i	i	i	i	i	nt	nt	nt	nt
COCC(=O)Nc1cc(C(=O)N2CC3CC4CC(C3)CC2C4)c2c(c1)nc(-c1ccncc1)n2C	nt	nt	i	nt	nt	nt	nt	nt	nt	nt
COc1cc(OC)c(OC)cc1CNc1cc(C)ccc1OC	i	i	i	?	i	?	6.51µM	i	i	i
Cc1cc(-c2nnc3n2N=C(c2ccccc2)CS3)n[nH]1	i	i	nt	i	i	i	nt	nt	nt	nt
COc1cccc(Cl)c1NC(=O)N1CCN(c2cc(C)nc3ccccc23)CC1	?	?	?	12.6µM	i	i	i	?	?	i
Cc1ccc(Cc2cnc(NC(=O)c3ccc4c(c3)CC(c3ccccc3)OC4=O)s2)cc1 (configuration not stated)	i	nt	i	i	i	nt	nt	nt	nt	nt
Cc1cccc(-c2nc3c4ccccc4n(CC(=O)Nc4cccc(F)c4)c(=O)n3n2)c1	i	nt	?	?	i	nt	nt	nt	nt	nt
C[C@H](NC(=O)c1[nH]cnc1C(=O)Nc1ccc(CNC(=O)OC(C)(C)C)cc1)C(=O)OC(C)(C)C	?	i	?	15.8µM	i	?	?	?	i	i
S=C(NCc1ccco1)Nc1ccc(Oc2ccc(Cl)cc2)cc1	i	?	i	15.8µM	i	?	?	?	?	i
C=C1C2=C(C(=O)N1OC)[C@@H](O)[C@@](C)(O)[C@@H](CCCCC)O2	i	?	?	12.6µM	i	?	?	i	i	i
O=S1(=O)CCOC[C@H](c2ccccc2)N1Cc1ccc(Cl)c(Cl)c1	nt	nt	nt	?	i	nt	nt	nt	nt	nt
CC(C)Oc1ccc(CNC(=O)c2ccc3nc(C(C)C)oc3c2)cc1	nt	nt	nt	i	i	nt	nt	nt	nt	nt
Cc1ccccc1CN(CC(=O)Nc1cccc([N+](=O)[O-])c1)S(=O)(=O)c1ccc(Cl)cc1	i	i	?	11.2µM	i	?	10.3µM	?	2.31µM	i
COc1cccc(Nc2nc(NCC3CCCO3)c3ccccc3n2)c1 (configuration not stated)	?	?	?	6.31µM	10µM	i	?	?	20.6µM	i
COc1ccc(OC)c(-c2cc(Cl)c3c(c2)CC(CNC(=O)c2cccnc2SC)O3)c1 (configuration not stated)	nt	nt	i	nt	nt	nt	nt	nt	nt	nt
C[C@@H]1CCO[C@H]2Cn3cc(C(=O)NCc4ccc(F)cc4F)c(=O)c(O)c3C(=O)N12	i	nt	nt	nt	nt	nt	nt	nt	nt	nt
CCN(c1ccccc1)S(=O)(=O)c1ccc(NC(=O)c2nc(S(C)(=O)=O)ncc2Cl)cc1	13µM	16µM	nt	6.3µM	6.3µM	18µM	4.1µM	5.2µM	1.5µM	6.5µM
Cc1[nH]nc(-c2ccc(O)cc2O)c1-c1ccc(Cl)cc1	i	i	i	?	i	i	nt	nt	nt	nt
CCn1c(=O)n(CC)c2cc(N3CCCC3)c(NC(=O)c3ccccc3OC)cc21	i	?	?	i	i	?	nt	nt	nt	nt
COc1ccccc1-c1cc(C(F)(F)F)nc(S(=O)(=O)CCCC(=O)N2CCCCC2C)n1 (configuration not stated)	?	23.1µM	nt	10µM	i	?	9.2µM	18.4µM	4.61µM	?
CCOC(=O)c1c(NC(=O)c2noc3c2CC(C(C)(C)C)CC3)sc2c1CCCC2 (configuration not stated)	nt	nt	nt	i	i	nt	nt	nt	nt	nt
Cc1cc2c(c(-c3cnccn3)c1)OC(CNC(=O)c1c(F)cccc1Cl)C2 (configuration not stated)	nt	nt	i	nt	nt	nt	nt	nt	nt	nt
COc1cc2c(cc1OC)C(C)N(C(=O)c1cc3c(C)cc(C)cc3[nH]1)CC2 (configuration not stated)	?	6.51µM	?	11.2µM	i	?	16.4µM	14.6µM	?	i
O=[N+]([O-])c1cc2c(c3cccnc13)COCO2	i	i	i	?	i	i	18.4µM	i	i	i
SMILES	ATXN2 expr inh	HT1080 IDH1KD tx	S2 tox	TGFb inhibitor	HepG2 tox-1	HT1080-NT tox	TGFb CAGA inh	HepG2 tox-2	CCL64 TGFb inh	COP TGFb inh
COc1ccc([C@H]2CC(=O)C=C(c3cccc(Br)c3)C2)cc1OC	i	i	?	4.5µM	i	i	?	i	?	i
Cc1ccc(-c2nc3cnccn3c2Nc2ccc(C(C)C)cc2)o1	nt	i	nt	nt	nt	i	nt	nt	nt	nt
O=C(N/N=C/c1ccc2c(c1)OCO2)c1cc(-c2ccccc2Cl)nc2ccccc12	i	i	i	?	i	i	i	i	i	i
COP(=O)(OC)c1ccc(NCc2cc(O)ccc2O)cc1	i	i	i	i	i	i	nt	nt	nt	nt
COCC(=O)Nc1cc(C(=O)N2CC3CCC2C3)c2c(c1)nc(-c1ccncc1)n2C (configuration not stated)	nt	nt	i	nt	nt	nt	nt	nt	nt	nt
CC(C)(C)c1ccc(/C=C/C(=O)Nc2ccc(S(N)(=O)=O)cc2)cc1	?	nt	i	?	i	nt	nt	nt	nt	nt
Nc1nc(Nc2ccccc2)sc1C(=O)c1ccccc1	i	?	i	5.6µM	i	?	3.7µM	3.7µM	21µM	i
Cc1ccc(C(C)C)cc1NC(=O)Nc1ccc([N+](=O)[O-])cc1	nt	i	?	7.94µM	i	i	?	?	18.4µM	i
O=C(NCc1cccc(Br)c1)c1cnn(-c2ccc(F)cc2)c1-n1cccc1	i	nt	?	?	i	nt	nt	nt	nt	nt
N#Cc1cccc(NC(=O)C2CCN(c3nc(-c4ccc(Cl)cc4)no3)CC2)c1	nt	nt	nt	i	i	nt	nt	nt	nt	nt
